# Bioassay records: PubChem, National Center for Advancing Translational Sciences (NCATS)
# In the library only some 2.3% were active in any assay of this set; here they are far more common.
# BCR signal inh – chronic active BCR signaling inhibition; ABC-DLBCL IkBa-CBG/CBR reporter, luminescence ratio, 4 h; Potency, µM (titrated, usually from 46.1 µM), inactives show at the highest dose activity change, negative = inhibition, actives largely listed as inhibitors; hit rate 0.05% among 340,000; active means well fitted inhibition curve with a large enough effect in the signal ratio, with a control signal flat, not every such curve was filed as active; inconclusive means small, poorly fitted or top-dose-only effect, or effect the other way, or a change in a side signal; the % refers to the signal ratio;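 further: plate controls were basal doxycycline-induced cells for no effect and cells given 10 µM MG132 for full effect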
#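 Doxycycline induced both beetle luciferases in TMD8 lymphoma cells; IKK-driven degradation limits the IkappaBalpha-fused green signal, while red luminescence normalises for cell number and nonspecific effects. Compounds tested up to 46 uM, 4 hrs.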
# Abeta rescue – restores growth of yeast expressing A-beta42 peptide | yeast expressing A-beta42, growth rescue, OD600, 48 h; response scale: 0% DMSO, 100% iron-clioquinol control | Potency, µM (series often up to 46.1 µM), usual class: activators | hit rate 0.063% among 410,000 | AID 1347071; further: nearly all actives have a fitted effect of over 55% in size
#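 Yeast growth medium received pinned compounds, then yeast cells expressing toxic A-beta were added; plates incubated at 30 C for 48 hr. Growth read as absorbance at 600 nm, normalized to DMSO and equimolar FeCl3 plus clioquinol controls.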
# TDP-43 yeast inh – TDP-43 toxicity inhibition in yeast; TDP-43 expressing yeast growth rescue, BacTiter-Glo, 24 h; Potency, µM (top dose mostly 46.1 µM), inactives show at the highest dose growth rescue (activation), most hits filed as activators; hit rate 1.8% among 410,000; AID 652104; further: % of control where 0% means no effect; nearly all actives have a fitted effect of over 50% in size
#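 In this qHTS, compounds that restore growth of yeast expressing TDP-43 appear as activators. Cells (OD600=0.02, galactose medium, raffinose-pregrown) are incubated with compound 24 hr at 30 deg C and growth is quantified by BacTiter-Glo.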
# aSyn yeast inh – alpha-synuclein toxicity inhibition in yeast. Yeast expressing alpha-synuclein, growth rescue, BacTiter-Glo, 24 h. Potency, µM (titrated, usually from 46.1 µM), for the others: top-dose growth rescue (activation), hits mostly activators. hit rate 0.14% among 370,000; further: % of control where 0% means no effect; nearly all actives have a fitted effect of over 65% in size
#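 Screening used galactose-induced yeast with toxic alpha-synuclein levels, exposed to compound for 24 hr at 30 deg C. Cell growth, read with BacTiter-Glo luminescence, gave the measured signal.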
# uPA surface inh – cell surface uPA generation inhibition. cell surface uPA generation assay, qHTS. Potency, µM (series often up to 38.3 µM), for inactives: at the top dose activity change, negative = inhibition, usual class: inhibitors. hit rate 0.31% among 330,000; active means well fitted inhibition curve with a large enough effect; inconclusive means small, poorly fitted or top-dose-only effect; inactive means no such curve, though single readings can be large or run the other way; tested in mouse RAW 264.7 cells; further: on the % scale 0 is the no-effect control and ±100 the full control effect; nearly all actives have a fitted effect of over 55% in size
# FUS yeast rescue – rescues growth of FUS-expressing yeast | S. cerevisiae FUS-expressing, growth rescue, OD600, 24 h | Potency, µM (doses to about 76.6 µM), hits mostly activators | hit rate 0.24% among 390,000 | AID 1347120;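 further: plate controls were DMSO vehicle for no effect and reference control for full effect; nearly all actives have a fitted effect of over 55% in size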
#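 Quantitative HTS measuring growth restoration of FUS-toxic yeast. Galactose-induced cells (OD 0.005) were exposed 24hr at 30C to compounds at several concentrations, then absorbance at 600 nm was recorded.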
# * hit, by the source's call; i = inactive; ? = inconclusive; nt = not tested or not shown. Unless noted, the call rests on the fitted dose curve; in most records, active means well fitted curve in the direction sought with a large enough effect; inconclusive means small, poorly fitted or top-dose-only effect, or another doubt; inactive means no such curve, though single readings can be large; an effect the other way counts as inactive or inconclusive. Potency means the concentration at half of the fitted maximal effect.
SMILES,BCR signal inh,Abeta rescue,TDP-43 yeast inh,aSyn yeast inh,uPA surface inh,FUS yeast rescue
CCCCn1nnnc1C(c1cccc2ccccc12)N1CCC2(CC1)C(=O)NCN2c1ccccc1 (stereo unspecified),nt,i,-8.5%,12.2%,nt,10µM*
COc1ccccc1C(=O)Nc1ccc2c(c1)CC1(C(=O)N(C)C(=O)N(C)C1=O)C1CCCN21 (stereo unspecified),-9.2%,i,-8.9%,-1.8%,1.5%,39.8µM*
CC(=O)Nc1ccc(S(=O)(=O)N2CCN(c3cccc(C)c3C)CC2)cc1,-3.3%,i,3.9%,7.9%,?,i
COc1ccc(O)c(/C=N/NC(=S)Nc2cccnc2)c1,-14.1%,i,25.0%,9.2%,11.2µM*,i
N#C/C=C/C#N,-2.6%,i,16.7%,-2.2%,-1.0%,i
CCC(C)n1c(O)c(/C=N/N2CCOCC2)c(=O)[nH]c1=S (stereo unspecified),1.0%,i,-19.5%,-1.3%,-11.5%,i
Cc1ccccc1-c1nc(C(=O)NCC2CCCO2)cc2c1[nH]c1ccccc12 (stereo unspecified),?,i,10µM*,6.4%,?,i
CCCCCCn1c(=O)c(C(=O)Nc2cnccn2)c(O)c2ccccc21,3.8%,i,-45.5%,8.0%,-8.9%,i
C[N+](C)(C)Cc1ccccc1,0.4%,i,9.5%,3.6%,9.0%,i
O=C1NC(=S)NC(=O)C1=Cc1ccc(OCc2ccccc2)cc1,nt,?,17.8µM*,-67.2%,-2.8%,i
C[C@@H]1CN([C@H](C)CO)C(=O)c2cc(Br)cnc2O[C@H]1CN(C)C(=O)Cc1ccncc1,nt,i,10.1%,?,nt,i
COc1ccc(C2=CC(c3ccc(OC)c(OC)c3)c3c(c4ccccc4oc3=O)O2)cc1OC (stereo unspecified),?,i,16.2%,4.3%,?,i
COc1ccc(-c2oc3cc(OC)c(O)c(OC)c3c(=O)c2OC)cc1O,-17.7%,i,22.4µM*,-0.6%,?,i
O=C1NCN(c2ccccc2)C12CCN(C(c1ccccc1OC(F)(F)F)c1nnnn1Cc1ccccc1)CC2 (stereo unspecified),nt,i,0.0%,0.7%,nt,10µM*
O=[N+]([O-])c1ccc(S(=O)(=O)N2CCn3cccc3C2c2ccccc2F)cc1 (stereo unspecified),10.8%,i,22.4µM*,nt,nt,?
OC(C#CCN1CCOCC1)(c1ccccc1)C1CCCC1 (stereo unspecified),-13.0%,i,0.0%,-3.8%,8.5%,i
O=C(CCC1N=C2c3ccccc3N=C(SCc3cccc(Cl)c3)N2C1=O)N1CCN(c2ccccc2)CC1 (stereo unspecified),nt,i,?,nt,nt,?
C[C@H](CO)N1C[C@H](C)[C@@H](CN(C)C(=O)Nc2ccc(C(F)(F)F)cc2)Oc2c(NC(=O)NC3CCCCC3)cccc2C1=O,-2.1%,i,-1.9%,6.8%,?,28.2µM*
c1ccc(C2c3ccccc3-n3nncc3CN2CC2CCCCC2)cc1 (stereo unspecified),nt,i,15.8µM*,-28.8%,1.6%,i
COc1ccc(CN2Cc3cnnn3-c3ccccc3C2c2ccccc2)cc1 (stereo unspecified),nt,i,0.0%,13.1%,?,i
CN1CCc2c(C#N)c(Cl)nc(Cl)c2C1,?,i,1.0%,-0.6%,11.2µM*,i
O=C(COc1ccc2ccccc2c1)N1CCN(CC2CC3C=CC2C3)CC1 (stereo unspecified),-0.3%,i,-10.8%,-2.9%,-2.0%,i
C#CCOc1ccc2c(c1)c(C(C)=O)c(C)n2Cc1ccccc1,?,i,20µM*,-9.1%,2.2%,i
NN=C1C(Cl)=C(Cl)C(Cl)=C1Cl,nt,i,17.8µM*,4.0%,nt,i
O=Cc1c(NCc2ccc(Cl)cc2)c2ccccc2[nH]c1=O,-2.8%,i,?,14.0%,-16.8%,i
SMILES,BCR signal inh,Abeta rescue,TDP-43 yeast inh,aSyn yeast inh,uPA surface inh,FUS yeast rescue
O=C1NCN(c2ccccc2)C12CCN(C(c1cccc3ccccc13)c1nnnn1Cc1ccccc1)CC2 (stereo unspecified),nt,i,15.0%,2.4%,nt,?
COc1ccc2c3c1OC1C(=O)CC[C@@]4(O)[C@@H](C2)N(C)CC[C@]314 (stereo partly specified),?,i,15.5%,-10.2%,6.31µM*,i
CN(CC1COc2ccccc2O1)c1nc(-c2cccnc2)nc2ccccc12 (stereo unspecified),0.7%,i,8.91µM*,-15.9%,5.5%,i
C=CCN1CC[C@]23c4c5ccc(O)c4OC2C(=O)CC[C@@]3(O)C1C5 (stereo partly specified),-1.8%,i,23.1%,-0.2%,9.6%,i
COc1ccc(C2(C(=O)c3ccccc3)C(=O)c3ccccc3C2=O)cc1,?,i,14.6%,-1.6%,-19.9%,i
O=C(CCn1c(=O)oc2ccccc21)N1CCN(c2ccccc2Cl)CC1,-6.2%,i,12.6µM*,7.5%,-9.4%,i
OC[C@H]1O[C@@H](n2cnc3cc(Cl)c(Cl)cc32)[C@H](O)[C@@H]1O,?,i,9.9%,5.6%,8.91µM*,i
COC(=O)C1=C(c2ccc(F)cc2F)C[C@@H]2CC[C@H]1N2C(=O)NCCOc1ccccc1,2.7%,i,19.5%,-4.6%,-1.1%,?
C/C(=N\NC(N)=S)C12CC3CC(CC(C3)C1)C2,3.9%,?,14.1µM*,5.7%,-20.5%,i
COC(=O)N1C(=O)[C@](c2ccc(OC)cc2)(C(C)C)N1C(=O)OC,?,i,17.8µM*,19.1%,?,i
CC(=O)c1cn(CCCOc2ccccc2)c2ccccc12,-7.8%,i,11.2µM*,13.9%,?,i
Cc1ccc2c(c1)NP(=S)(Oc1ccccc1)N2 (stereo unspecified),nt,i,35.5µM*,?,-2.0%,i
Cc1ccc(Nc2nc(N)nc(CCl)n2)c(C)c1,-18.9%,i,3.0%,-6.7%,3.98µM*,i
O=C1CCN(C(=O)CCCn2c(=O)oc3ccccc32)CC1,0.3%,i,2.4%,0.9%,-3.2%,i
Cc1cccc(NS(=O)(=O)c2ccc(C(=O)N3CCN(c4ccccc4O)CC3)cc2)c1C,?,i,15.0%,-0.2%,-0.9%,31.6µM*
CN1CCC(N(C)c2nc(-c3ccc([N+](=O)[O-])cc3)nc3ccccc23)CC1,?,i,-12.9%,0.6%,3.7%,nt
